Among all 310,000 compounds or so, about 14,000 (4.5%) showed an effect of 50% or more. The effect is printed as a negative number. The entries come from a sample that favours strong results as a whole.
What follows are molecules tested against human ether-à-go-go-related gene (hERG) potassium channel (human, UniProt Q12809) (assay: primary screen, population patch clamp on CHO cells stably expressing hERG; higher = less effect of the substance).
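Note: peak tail current of the secondary pulse compared with the same well before compound.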

Chain of human ether-à-go-go-related gene (hERG) potassium channel (Q12809 whole entry, looked up): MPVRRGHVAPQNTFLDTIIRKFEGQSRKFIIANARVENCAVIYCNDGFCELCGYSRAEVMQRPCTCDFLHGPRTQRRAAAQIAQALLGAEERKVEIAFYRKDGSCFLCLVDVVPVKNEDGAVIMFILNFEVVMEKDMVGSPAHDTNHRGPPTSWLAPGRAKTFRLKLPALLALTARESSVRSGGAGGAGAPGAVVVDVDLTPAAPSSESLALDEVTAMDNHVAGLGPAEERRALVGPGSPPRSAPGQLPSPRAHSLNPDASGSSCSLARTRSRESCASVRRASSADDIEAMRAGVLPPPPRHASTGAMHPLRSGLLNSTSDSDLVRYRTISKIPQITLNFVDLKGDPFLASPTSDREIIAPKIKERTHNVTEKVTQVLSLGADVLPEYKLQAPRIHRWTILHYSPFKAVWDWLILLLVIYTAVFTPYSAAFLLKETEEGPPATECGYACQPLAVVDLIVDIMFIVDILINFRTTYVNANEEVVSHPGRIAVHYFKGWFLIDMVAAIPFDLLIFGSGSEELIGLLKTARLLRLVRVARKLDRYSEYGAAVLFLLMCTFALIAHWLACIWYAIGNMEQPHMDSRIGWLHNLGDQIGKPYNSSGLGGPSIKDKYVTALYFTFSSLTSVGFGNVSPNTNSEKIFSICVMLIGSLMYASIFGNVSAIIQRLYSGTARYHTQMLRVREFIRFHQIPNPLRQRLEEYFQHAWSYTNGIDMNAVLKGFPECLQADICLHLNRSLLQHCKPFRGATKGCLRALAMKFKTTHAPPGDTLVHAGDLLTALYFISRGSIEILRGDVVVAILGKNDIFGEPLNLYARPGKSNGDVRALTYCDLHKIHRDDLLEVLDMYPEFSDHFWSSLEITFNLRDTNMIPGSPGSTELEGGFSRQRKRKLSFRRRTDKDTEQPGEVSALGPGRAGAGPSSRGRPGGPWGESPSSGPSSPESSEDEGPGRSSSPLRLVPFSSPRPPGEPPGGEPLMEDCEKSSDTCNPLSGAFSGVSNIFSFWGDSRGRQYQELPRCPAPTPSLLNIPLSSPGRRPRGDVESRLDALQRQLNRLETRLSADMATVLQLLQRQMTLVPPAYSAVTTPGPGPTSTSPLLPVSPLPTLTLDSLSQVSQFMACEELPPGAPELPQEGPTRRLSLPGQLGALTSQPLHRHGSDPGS

Compound | hERG current change (%, negative = inhibition) at 10uM
Cc1ccc(S(=O)(=O)Nc2ccc3c(c2)nc(CCN2CCOCC2)n3C)cc1 | -17.2%
CCOc1ccc(NC(=O)CN2CCN(CC(=O)Nc3cc(OC)cc(OC)c3)CC2)cc1 | -74.9%
CN(c1ccc(OCC(=O)OCC(=O)Nc2ccccc2)cc1)S(=O)(=O)c1ccc(F)cc1 | -11.9%
CCN(C(=O)CSc1nc2ccccc2c(=O)n1Cc1ccc(C)cc1)C1CCS(=O)(=O)C1 (centres unmarked) | -71%
COc1ccc(Cl)cc1NC(=O)CN(C)C(=O)CCC(=O)c1cc(C)sc1C | -29.5%
c1ccc(-c2nc(NCc3ccco3)c3ccccc3n2)nc1 | -62.9%
CCOC(=O)N[C@H](Cc1c[nH]c2ccccc12)C(=O)NC1CC1 | 3.42%
Cc1noc(C)c1C(=O)OC(C)C(=O)N1CCc2ccccc21 (centres unmarked) | 4.27%
COCCCn1c(=O)/c(=C\c2ccccc2OC(F)F)s/c1=C(/C#N)C(=O)NCCOC | -11.5%
Cc1ccc2c(c1)N(C(=O)CCC(=O)NCc1ccccn1)CC(C)O2 (centres unmarked) | -7.23%
N#Cc1c(N2CCN(C(=O)c3ccco3)CC2)nc(-c2ccccc2)c2c1CCCC2 | -5.84%
CCN(CC(=O)NCc1ccc(F)cc1)C(=O)c1cc2ccccc2o1 | -55.9%
CN1CCC(=NNC(=O)CN(c2ccc(Oc3ccccc3)cc2)S(C)(=O)=O)CC1 | 9.51%
Cc1ccc(CN2CCN(Cc3nc(C(C)C)cs3)CC2CCO)cc1 (centres unmarked) | -68.5%
COc1ccc(S(=O)(=O)N2CCC(C(=O)NCCCc3ccccc3)CC2)cc1 | -35.9%
COc1ccccc1NC(=O)N1CCN(c2ccc3nnc(-c4ccc(F)cc4)n3n2)CC1 | -68.9%
COCCn1c(SCC(=O)OCc2ccccc2)nc2c1c(=O)[nH]c(=O)n2C | -25.6%
CC1CCN(c2c(NCc3ccc(C(=O)N4c5ccccc5CC4C)cc3)c(=O)c2=O)CC1 (centres unmarked) | -13%
Cc1ccc(CN2CC(C(=O)N3CCN(S(=O)(=O)c4ccc(C)cc4C)CC3)CC2=O)cc1 (centres unmarked) | -28.2%
Cc1ccccc1OCC(O)CN1CCN(CC(O)COc2ccccc2C)CC1 (centres unmarked) | -81.6%
Cc1cc(C)cc(N=C2NC(=O)CS2)c1 | 0.159%
O=C1C2CSCN2C(=O)CN1CCCN1CCN(C(c2ccccc2)c2ccccc2)CC1 (centres unmarked) | -53.6%
COc1ccc(C2CC(=O)C(C=NCCN3CCN(C(=S)Nc4ccccc4)CC3)=C(O)C2)cc1OC (centres unmarked) | -20.1%

Compound | hERG current change (%, negative = inhibition) at 10uM
CCOC(=O)C1=C(CN2CCN(C(=O)c3ccco3)CC2)NC(=O)NC1c1ccc(C)cc1 (centres unmarked) | -63.2%
CCC1CCCCN1C(=O)Cn1c(=O)n(CCC(=O)NCc2ccco2)c(=O)c2sccc21 (centres unmarked) | -6.12%
Cc1ccccc1NC(=O)C(C)O/N=C/c1cccc([N+](=O)[O-])c1 (centres unmarked) | -38.7%
CCOC(=O)C1(Cc2ccc(OC)cc2)CCN(C(=O)CCc2cnccn2)CC1 | -7.37%
Cc1nc(N2CCN(C(=O)c3ccco3)CC2)c(C#N)c2c1CCCC2 | 3.21%
CC(=O)O[C@@H]1[C@H](OC(=O)CC(C)C)c2c(ccc3ccc(=O)oc23)OC1(C)C | -67.2%
COc1ccc(C(CNC(=O)CCNC(=O)c2ccccc2OC)N2CCCC2)cc1 (centres unmarked) | -14.1%
CN(C)C(CNC(=O)c1cccs1)c1ccco1 (centres unmarked) | 0.144%
COc1cccc(CC(=O)OCC(=O)N(C)CC(=O)Nc2ccc(F)cc2)c1 | -9.44%
CN(C)CCNc1oc(-c2ccccc2Cl)nc1S(=O)(=O)c1ccccc1 | -35.7%
COc1ccc2c(C)cc(N3CCOCC3)nc2c1 | -7.7%
COc1ccc(OC)c(S(=O)(=O)NCC(c2ccc3c(c2)OCO3)N2CCOCC2)c1 (centres unmarked) | -28.4%
O=C(c1ccc(Cl)c(S(=O)(=O)N2CCOCC2)c1)N(Cc1nnc(-c2ccccc2Cl)o1)C1CC1 | -58.9%
CN(CC(=O)Nc1cccc(F)c1)C(=O)/C=C/c1cc(Br)ccc1OC(F)F | -54.8%
CCOC(=O)N1CCN(c2nc(=S)n(-c3ccccc3)c(C)c2C(C)=O)CC1 | -2.56%
COc1ccc(-c2nn(-c3ccccc3F)cc2CNCCn2nc(C)cc2C)cc1 | -50.2%
OCCC1CN(Cc2cccn2-c2nccs2)CCN1CCc1ccccc1 (centres unmarked) | -73.6%
Cc1cccc(OCC(=O)NNC(=O)C2CCN(c3ncnc4sc(C)c(C)c34)CC2)c1 | -48.2%
O=[N+]([O-])c1ccc(S(=O)(=O)NCCN2CCOCC2)cc1 | 11.2%
CCn1c(-c2ccccc2)c[nH]c1=S | 15.4%
COc1ccc(C(=O)NC2CCN(C(=S)NCc3ccco3)CC2)cc1 | -29.6%
COc1ccc(OC)c(/C=C/C(=O)Oc2ccc(C(C)=O)cc2)c1 | 13.8%
C=C(C)Cn1c(N(CCO)Cc2ccccc2)nc2c1c(=O)[nH]c(=O)n2C | -2.53%

Compound | hERG current change (%, negative = inhibition) at 10uM
CC(OC(=O)CC1CC2CCC1C2)C(=O)Nc1ccc(C(N)=O)cc1 (centres unmarked) | -16%
O=C1c2ccccc2C(=O)C12OC2c1cccc2ccccc12 (centres unmarked) | -69.2%
Cc1nc2ccc(S(=O)(=O)NCC(=O)N3CCc4ccccc4C3)cc2s1 | 0.862%
O=C(C1=C[C@H](c2ccc3c(c2)OCO3)C[C@H](OCCCCO)O1)N1CCN(Cc2ccccc2)CC1 | -62.8%
COc1ccc(S(=O)(=O)N2CCOCC2)c(C)c1C | 5.99%
CCc1ccc(OCC(=O)NNC(=O)C2CCN(c3ncnc4sc(C)c(C)c34)CC2)cc1 | -45.3%
CC(C)(C)NS(=O)(=O)c1cc(C(=O)O)ccc1Cl | 4.6%
O=C(NCCc1ccccc1)C1CCN(C(=O)c2ccc([N+](=O)[O-])cc2)CC1 | -63.2%
COc1ccc(C(=O)N2CCN(c3ccc(F)cc3)CC2)cc1S(=O)(=O)NC1CC1 | -59.2%
COc1cc(NS(=O)(=O)c2ccc(NC(=S)NC(=O)c3ccc(F)cc3)cc2)nc(OC)n1 | 3.73%
O=C(NCCCN1CCOCC1)c1onc(CSc2ccncc2)c1C(=O)NCCCN1CCOCC1 | -5.25%
Cc1[nH+]csc1CCOC(=O)c1ccc([N+](=O)[O-])cc1.[Cl-] | -35.4%
O=C(CCCc1nc2ccccc2s1)N1CCN(S(=O)(=O)c2cccs2)CC1 | -11.9%
CC(=O)Nc1ccc(Nc2ncnc3c2cnn3-c2cccc(C)c2)cc1 | 10%
CCN(c1ccccc1)S(=O)(=O)c1cc(NC(=O)Nc2ccccc2C#N)ccc1Cl | -34.2%
CSCc1nnc(NC(=O)c2ccc(S(=O)(=O)N(C)C)cc2)o1 | 20.7%
O/N=C/C1=C(Cl)c2ccccc2CC1 | -4.9%
Cn1cccc1Cc1nnc(SCC(=O)NCCc2ccccc2)n1-c1ccc(F)cc1 | -21.6%
CCN(CC)S(=O)(=O)c1ccc(OC)c(NC(=O)CC2CCCC2)c1 | -10.8%
Cc1ccc2nc(Cl)c(CN(C(=O)c3cnccn3)C3CCCCC3)cc2c1 | -24.7%
CCOc1ccc(S(=O)(=O)N2CCCCCC2)cc1 | -8.37%
COC(=O)c1sccc1NC(=O)c1c(C)c(-c2cccc(Cl)c2)nc2ccccc12 | 16.7%
Cn1cc(-c2nnnn2-c2ccc(Cl)cc2)c(C(F)(F)F)n1 | -4.49%

Compound | hERG current change (%, negative = inhibition) at 10uM
O=C(CN(Cc1ccco1)C(=O)CNS(=O)(=O)c1ccc(F)cc1)NCc1ccco1 | -8.87%
Cc1cccc(NC(=O)CNC(=O)c2ccc(-n3cncn3)c([N+](=O)[O-])c2)c1C | -9.18%
CCN1/C(=C/C(C)=C/c2sc3ccccc3[n+]2CC)Sc2ccccc21.[I-] | -78.8%
COc1cccc(/C=N/NC(=O)C(C)n2nnc3ccccc32)c1 (centres unmarked) | -1.1%
Cc1ccc(S(=O)(=O)Nc2ccccc2C(=O)N2CCN(C)CC2)cc1 | -3.2%
COc1cccc(C(=O)N2CCN(C(=O)COc3ccc4ccccc4c3)CC2)c1 | -47.4%
CNC[C@H](NC[C@@H](NCCCc1ccccc1)c1ccccc1)[C@H](C)O | 11.7%
Cc1ccc(-c2c[n+](Cc3ccc(Cl)cc3)c3n2CCC3)cc1.[Cl-] | -41.6%
CCn1ccnc1CN(C)Cc1cn(-c2ccccc2)nc1-c1ccc(OC)cc1F | -44.9%
COc1ccc(NC(=O)C(=O)NCCN2CCN(C(=O)c3cccs3)CC2)cc1 | -45.1%
CCCCn1c(CN2CCN(c3ccccc3)CC2)nc2c1c(=O)n(C)c(=O)n2C | -45.7%
CCCC(=O)Nc1ccc(C(=O)COC(=O)C2CC2C)cc1 (centres unmarked) | 5.46%
COC(=O)c1cc(-c2ccc(Cl)cc2Cl)n[nH]1 | 14.1%
COc1ccc(CN2CCCC(N3CCN(c4cccc(Cl)c4)CC3)C2)cc1OC (centres unmarked) | -54.1%
Fc1cc(Br)ccc1NC(=S)Nc1cccnc1 | 0.43%
O=C(CSc1nncn1-c1cccnc1)Nc1cccc(C(F)(F)F)c1 | -57.7%
COc1ccc(C(CNC(=O)c2cccc(S(=O)(=O)NCc3ccccc3)c2)N2CCOCC2)cc1 (centres unmarked) | -40%
CC(=O)OCC1(C)CN(c2ccccc2)NC1=O (centres unmarked) | 13.7%
O=C(COc1ccc(Cl)cc1)NCC(=O)N/N=C/c1cccs1 | 12%
CC(=O)/C(C(=N)N1CCN(C(c2ccccc2)c2ccccc2)CC1)=C(\C)O | 8.3%

Reference: paper PMC4336329 (PLoS ONE, 2015)
